GALR2 ag = agonists of human galanin receptor 2 (GALR2); GALR2-expressing cells, agonist activation read-out; activation, % (test concentration not listed); hit rate 0.48% among 140,000; AID 803; in the data active means activation above about 5%, passing the limit was not always enough
Target sequence (O43603 whole entry, looked up): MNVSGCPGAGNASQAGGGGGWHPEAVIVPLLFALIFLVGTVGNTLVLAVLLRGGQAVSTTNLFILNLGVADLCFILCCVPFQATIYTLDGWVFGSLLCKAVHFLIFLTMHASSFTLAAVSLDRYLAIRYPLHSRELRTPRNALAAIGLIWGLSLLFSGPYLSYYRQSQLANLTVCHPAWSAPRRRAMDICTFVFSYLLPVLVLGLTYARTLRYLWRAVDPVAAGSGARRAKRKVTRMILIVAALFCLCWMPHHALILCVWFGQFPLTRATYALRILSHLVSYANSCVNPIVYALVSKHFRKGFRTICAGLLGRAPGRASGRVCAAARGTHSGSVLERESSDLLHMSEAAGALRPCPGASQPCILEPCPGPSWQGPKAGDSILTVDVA
GALR2 blocker = GALR2 (human) receptor antagonism. O43603. GALR2-expressing cells, antagonist mode. inhibition, % at 4 µM. hit rate 0.39% among 140,000. AID 828;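 further: cells stimulated with galanin 1-16 at roughly its EC80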
Candida biofilm = kills Candida albicans biofilms | C. albicans biofilm + clotrimazole, Alamar Blue | inhibition, % at 6 µM | hit rate 0.14% among 85,000 | AID 834;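 active means inhibition above 20%; inactive means inhibition below 20%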;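 further: preformed 24 hr biofilms exposed to compound for 48 hr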
S1P2 blocker = S1P2 (human) receptor antagonism; O95136; cell-based S1P2 antagonist assay, inhibition at 5 uM; inhibition, % at 5 µM; hit rate 0.21% among 97,000; AID 736; in the data active means inhibition above about 45%;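 further: CRE beta-lactamase reporter cells expressing human S1P2 stimulated with S1P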
Phagocytosis inh = macrophage phagocytosis inhibition | J774A.1 macrophage IgG-bead phagocytosis, imaging | inhibition, % at 5 µM | hit rate 0.07% among 110,000 | AID 1029;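 active means inhibition above the mean of the plate negative controls plus 5 SD, cut at about 13% in these data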;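 further: phagocytic index as fraction of beads internalized from green versus red external bead signal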
S1P2 agonist = S1P2 (human) receptor agonism | S1P2-expressing cell line, agonist reporter read-out | activation, % at 4.5 µM | hit rate 0.46% among 97,000; in the data active means activation above about 16%
GALR2 blk conf = confirmation of human galanin receptor 2 (GALR2) antagonists. shares compounds with GALR2 blocker. GALR2-expressing cells, antagonist mode, inhibition. inhibition, % at 4 µM. hit rate 60% among 480. AID 866;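 further: cells stimulated with galanin at about its EC80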
BLA inh counter = beta-lactamase inhibition, GALR2 counterscreen; shares compounds with GALR2 blocker; CHO NFAT-BLA reporter, beta-lactamase FRET, thapsigargin-stimulated; inhibition, % at 4.2 µM; hit rate 36% among 480; AID 867;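 active means inhibition above the mean inhibition across tested compounds plus 3 SD, cut at about 27% in these data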
Hits are given with their value. This is a sample that favours compounds with a hit; in the whole collection about 1.3% have one here. Unless noted, no stated cut-off is given here; in the data, active means inhibition above about 27%; inactive means the rest.

What do the screens show for `CC(NC(=O)OC(C)(C)C)C(=O)Oc1cc2oc(=O)cc(-c3ccccc3)c2cc1Cl` (stereo not drawn)?
GALR2 ag: inactive; GALR2 blocker: 32; S1P2 blocker: inactive; Phagocytosis inh: inactive; S1P2 agonist: inactive; GALR2 blk conf: 29; BLA inh counter: 40

What do the screens show for `O=C(N/N=C/C(Br)=C\c1ccccc1)c1n[nH]c2c1CCC2`?
GALR2 ag: inactive; GALR2 blocker: 33; Candida biofilm: inactive; S1P2 blocker: inactive; Phagocytosis inh: inactive; S1P2 agonist: inactive; GALR2 blk conf: 38; BLA inh counter: 61

Results for CC1CCN(c2ccc(NC(=S)NC(=O)c3ccc(-c4cccc([N+](=O)[O-])c4)o3)cc2)CC1 ?
GALR2 ag: inactive; GALR2 blocker: inactive; Candida biofilm: inactive; S1P2 blocker: inactive; Phagocytosis inh: inactive; S1P2 agonist: inactive

What do the screens show for `CC(=O)c1c(C)nc(-c2ccc(Cl)cc2)nc1N=CN(C)C`?
GALR2 ag: inactive; GALR2 blocker: 31; Candida biofilm: inactive; S1P2 blocker: inactive; Phagocytosis inh: inactive; S1P2 agonist: inactive; GALR2 blk conf: inactive; BLA inh counter: inactive

What do the screens show for `COc1ccc(C(=O)C(CCCCC(CN(C)C)C(=O)c2ccc(OC)cc2)CN(C)C)cc1` (stereo not drawn)?
GALR2 ag: inactive; GALR2 blocker: inactive; S1P2 blocker: inactive; S1P2 agonist: inactive

How did O=C(Cc1cccs1)Nc1cccc(-c2nc3cc4ccccc4cc3[nH]2)c1 do in these assays?
GALR2 ag: inactive; GALR2 blocker: 28; Phagocytosis inh: inactive; GALR2 blk conf: 30; BLA inh counter: inactive

What do the screens show for `Cc1c(C(=O)Nc2ccncc2)sc2nc(-c3ccccc3)cn12`?
GALR2 ag: inactive; GALR2 blocker: 28; Candida biofilm: inactive; Phagocytosis inh: inactive; GALR2 blk conf: inactive; BLA inh counter: inactive

How did O=C1C(Nc2ccccc2)=C/C(=N/S(=O)(=O)c2cccs2)c2ccccc21 do in these assays?
GALR2 ag: 5.5; GALR2 blocker: 88; Phagocytosis inh: inactive; GALR2 blk conf: 67; BLA inh counter: 71

What do the screens show for `CC(Cc1cccs1)NC(=O)Nc1ccc(F)cc1` (stereo not drawn)?
GALR2 ag: inactive; GALR2 blocker: 28; Candida biofilm: inactive; S1P2 blocker: inactive; Phagocytosis inh: inactive; S1P2 agonist: inactive; GALR2 blk conf: inactive; BLA inh counter: inactive

Results for COc1ccc(Nc2nc(N)nc(CSc3nnc(C)s3)n2)cc1 ?
GALR2 ag: inactive; GALR2 blocker: inactive; Candida biofilm: inactive; S1P2 blocker: inactive; S1P2 agonist: inactive

What do the screens show for `Cc1ccccc1NC1=CC(=O)CC(C)(C)C1`?
GALR2 ag: inactive; GALR2 blocker: inactive; Candida biofilm: inactive; S1P2 blocker: inactive; S1P2 agonist: inactive

What do the screens show for `O=CN(Cc1ccco1)C1(C(=O)NC2CCCCC2)CCCCC1`?
GALR2 ag: inactive; GALR2 blocker: inactive; Candida biofilm: inactive; S1P2 blocker: inactive; Phagocytosis inh: inactive; S1P2 agonist: inactive

Results for COc1ccc(-c2cc(=O)n(CCC#N)[nH]2)cc1 ?
GALR2 ag: inactive; GALR2 blocker: inactive; Phagocytosis inh: inactive

What do the screens show for `CC(Cc1cccs1)NC(=O)Nc1cccc(Cl)c1` (stereo not drawn)?
GALR2 ag: inactive; GALR2 blocker: inactive; Candida biofilm: inactive; S1P2 blocker: inactive; Phagocytosis inh: inactive; S1P2 agonist: inactive

How did COc1ccc(C2CC(c3cccs3)=NN2C(=O)c2ccc(Br)o2)cc1 (stereo not drawn) do in these assays?
GALR2 ag: inactive; GALR2 blocker: inactive; Phagocytosis inh: inactive

Results for Cc1ccc2nsnc2c1NC(=O)c1ccc2c(c1)OCCO2 ?
GALR2 ag: inactive; GALR2 blocker: 38; Candida biofilm: inactive; S1P2 blocker: inactive; Phagocytosis inh: inactive; S1P2 agonist: inactive; GALR2 blk conf: inactive; BLA inh counter: inactive

What do the screens show for `COc1ccc(S(=O)(=O)NCC2CCC(C(=O)NCCC(C)C)CC2)cc1` (stereo not drawn)?
GALR2 ag: inactive; GALR2 blocker: inactive; Phagocytosis inh: inactive

What do the screens show for `Cc1ccc(C(=O)N2C(=S)C(c3ccc(F)cc3)=NC23CCN(C)CC3)cc1`?
GALR2 ag: inactive; GALR2 blocker: inactive; Phagocytosis inh: inactive

High-throughput results from PubChem.
